The whole screen tested about 290,000 compounds, of which about 27,000 (9.3%) were called active. The sample holds actives, similar compounds and a random draw of the others, so the mix is not that of the screen. A number with no mark means an inactive call. Cut-off read from the data, not from the text of the source: active = inhibition mostly above about 28% (no sharp cut-off); inactive = mostly below about 43%. Where a SMILES comes first, the peptide text is derived from it. Bridges are numbered along the chain shown (N, C = ends).

In general, inhibition refers to the change of the read-out against control, counted positive when it falls.

The assay is described as follows: A qHTS for Small Molecule Inhibitors of Shiga Toxin. Note: 0% is about no effect. Particulars: Vero cells, Shiga toxin protein synthesis inhibition reporter; at 38.7 µM, active compounds read high. (Quantitative high-throughput screening tests each substance at several concentrations.)
`Cc1nc2nc(C)c(NS(=O)(=O)c3ccc(C(C)(C)C)cc3)c(=O)n2[nH]1`: the inhibition was -4.52%.

Consider `Cc1ccccc1NC(=S)NNC(=O)c1cccc(Br)c1`, for which the inhibition was 48.8%.

Take `O=C(Nc1cccnc1)c1noc2c1CCCCC2`: the inhibition was 29% (active).

With `COc1ccc2c(Cl)c(-c3nnco3)sc2c1`, the inhibition was -0.739%.

Consider `Cc1c(OC(C)C(=O)N[C@@H](Cc2ccccc2)C(=O)O)ccc2c3c(c(=O)oc12)CCCC3` (stereo partly specified), for which the inhibition is -5.08%.

Turning to `COc1cc(/C=N/NC(=O)Cc2ccccc2)cc(OC)c1OC`, the inhibition was -8.46%.

For `CCOc1ccc(NC(=O)CC2NCCNC2=O)cc1` (stereo unspecified), the inhibition is 13.1%.

`COc1ccc2nc(C)cc(Nc3cccc(C(=O)O)c3)c2c1`: the inhibition is -3.88%.

For the compound `O=C(c1noc2c1CCCC2)N1CCc2ccccc2C1`, the inhibition is 67.4% (active).

As to `O=C(c1cc(-c2cccs2)on1)N1CCCCC1`, the inhibition is 124% (active).

As for `CCCn1c(CCNc2nc(-c3ccc(OC)cc3)cs2)nc2ccccc21`, the inhibition is 20.9%.

For `O=C(/C=C/c1ccccc1[N+](=O)[O-])OC1CCCCC1=O` (stereo unspecified), the inhibition is -5.74%.

With `O=C(O)c1ccc(COCC(F)(F)F)cc1`, the inhibition is 8.49%.

Turning to `COc1ccccc1N1CCN(S(=O)(=O)CCNC(=O)c2ccc(OC(C)C)cc2)CC1`, the inhibition is -4.39%.

As to `O=C(CN1C(=O)/C(=C/c2ccccc2F)Sc2ccccc21)NCc1cccnc1`, the inhibition was 13.6%.

As to `COc1cccc(NC(=O)NCc2ccc(F)cc2)c1`, the inhibition was 43.7% (active).

Consider `Cc1nnc(SCC(=O)Nc2cccc(N)c2)n1-c1ccccc1`, for which the inhibition is 4.15%.

As for `CCCCc1cc(=O)oc2c(C)c(OCC(=O)N3CCC(C(N)=O)CC3)ccc12`, the inhibition is 6.85%.

Consider `O=C(O)c1cccc(N2C(=O)Nc3ccccc3N2O)c1`, for which the inhibition is 11.8%.

Regarding `COc1ccccc1N1CC(O)=C(c2nc3ccccc3s2)C1=N`, the inhibition is 31.4% (active).

For `O=C(CSc1ccccc1)Nc1ccc(C(=O)Nc2cccc(O)c2)cc1`, the inhibition was 65.7% (active).

On to `O=C(Cn1nc([N+](=O)[O-])nc1Br)NC1CCCCC1`, for which the inhibition was -1.71%.

On to `O=[N+]([O-])c1cccc(Nc2c3ccccc3nc3ccccc23)c1`, for which the inhibition was -12.3%.

For `COC(=O)c1ccccc1NC(=S)NC(=O)c1ccccc1F`, the inhibition is -1.7%.

Take `O=C1c2cccc3cccc(c23)C(=O)N1c1cccc(O)c1`: the inhibition is -6.01%.

For the compound `Cc1ccnc2nc(C(=O)Nc3nnc(-c4ccccc4)o3)nn12`, the inhibition is 71.9% (active).

Take `CC1CCN(CC(=O)Nc2nccs2)CC1`: the inhibition is -4.28%.

`COc1ccccc1Nc1ncnc2c1oc1ccccc12`: the inhibition was 53.4% (active).

Regarding `O=S(=O)(c1cccc(-c2cn3ccccc3n2)c1)N1CCCC1`, the inhibition is 16.7%.

For `O=C(Nc1ccccc1C(=O)N1CCCCCC1)c1ccccc1Cl`, the inhibition is -4.45%.

On to `CC(=O)Nc1ccc(N2C(=O)CC(Sc3nccc(C)n3)C2=O)cc1` (stereo unspecified), for which the inhibition was -3.46%.

Regarding `CCCCC(CC)C(=O)Nc1ccc(Cl)cn1` (stereo unspecified), the inhibition is 6.98%.

In the case of `O=C(c1cc2c(s1)CCC2)N1CCN(c2ccccc2)CC1`, the inhibition is 44.1%.

For `COc1cc(Br)c(-c2sc(Nc3ccccc3)n[n+]2-c2ccccc2)cc1OC`, the inhibition was -9.06%.

As for `Cc1ccc(S(=O)(=O)N(C)c2nc3ccccc3n3c(C(C)C)nnc23)cc1`, the inhibition was 13.3%.

Take `CN(C)c1ccnc2sc3c(=O)n(Cc4ccccc4)cnc3c12`: the inhibition is -12.3%.

For the compound `COc1ccccc1CSc1ncc(-c2ccc([N+](=O)[O-])cc2)[nH]1`, the inhibition was 54.5% (active).

Regarding `CN1CCN(c2ccc([N+](=O)[O-])c(Sc3nc4ccccc4[nH]3)c2)CC1`, the inhibition is -2.62%.

In the case of `O=C(C1CCCN(S(=O)(=O)c2ccc([N+](=O)[O-])cc2)C1)N1CCCCC1` (stereo unspecified), the inhibition was 2.21%.

Turning to `O=c1c(-c2ccccc2)coc2cc(O)ccc12`, the inhibition was 93% (active).

Consider `COc1ccc2c(c1OC)C(=O)c1ccccc1C2=O`, for which the inhibition is 16.6%.

As to `O=C(CN1CCC(O)(c2cccc(C(F)(F)F)c2)CC1)NCCc1ccccc1`, the inhibition is -6.9%.

For `COc1cccc(C(=O)CC(=O)C(=O)Nc2ccc([N+](=O)[O-])cc2C)c1`, the inhibition is 4.12%.

With `O=Cc1cn(-c2ccccc2)nc1-c1ccccn1`, the inhibition is 16.4%.

Regarding `CCC(C)(C)NC(=O)C(c1ccc(OC)cc1)N(C(=O)CCC(=O)Nc1cc(C)on1)c1ccc(OC)cc1OC` (stereo unspecified), the inhibition was 8.4%.

Consider `COc1ccc2nc(NC(=O)c3ccc(Br)s3)sc2c1`, for which the inhibition was 51.2% (active).

For `Cc1ccc(NC(=O)COc2ccc(/C=N\NC(=O)c3cccnc3)cc2)cc1C`, the inhibition is 11.2%.

With `Cc1cccnc1CCNC(=O)C1CCC(=O)N(Cc2cccc(F)c2)C1` (stereo unspecified), the inhibition is -6.16%.

`C[C@@H](O)[C@@H]1NC(=O)[C@H](CCCCN)NC(=O)[C@H](Cc2c[nH]c3ccccc23)NC(=O)[C@H](Cc2ccccc2)NC(=O)[C@H](Cc2ccccc2)NC(=O)[C@H](CC(N)=O)NC(=O)[C@H](CCCCN)NC(=O)[C@@H](NC(=O)[C@@H]2CCCN2)CSSC[C@@H](C(=O)N[C@@H](CCCCN)C(=O)O)NC(=O)[C@H](CO)NC(=O)[C@H](CO)NC(=O)[C@H](Cc2ccccc2)NC1=O` (H-PCKNFFWKTFSSCK-OH; disulfide 2-13): the inhibition was -9.69%.

In the case of `CC(C)=CCN1CCN(CCCc2ccccc2)CC1CCO` (stereo unspecified), the inhibition is -4.24%.

For the compound `O=C(Nc1ccc(N2CCOCC2)nc1)c1c(F)cccc1F`, the inhibition was 55.5% (active).

Take `O=C(N/N=C/c1cc(Cl)cc([N+](=O)[O-])c1O)C(O)(c1ccccc1)c1ccccc1`: the inhibition is -2.27%.

As for `CC(C)c1ccc(/C=C/C(=O)NNC(=O)c2cccnc2)cc1`, the inhibition is 0.769%.

Take `CSc1cccc(NC(=O)CN2C(=O)COc3ccc(S(=O)(=O)N4CCOCC4)cc32)c1`: the inhibition is 10.9%.

With `CC(=C/c1ccccc1)/C=N/NC(=O)c1cc(C)oc1C`, the inhibition was 0%.

Regarding `O=C(O)c1cc2c(cc1NC(=O)c1c(F)cccc1Cl)OCCCO2`, the inhibition is -14.4%.

The record behind these values is PubChem BioAssay AID2315 (National Center for Advancing Translational Sciences (NCATS), 2010).
